# Laboratory results: PubChem BioAssay AID2165 (The Scripps Research Institute Molecular Screening Center, 2009)
# The source made the active and inactive calls. Rule as the data show it: active = IC50 below about 9 µM; inactive = the rest.
# Tested on: Ba/F3 Cytotoxicity
# Assay: JAK2V617F kinase, IRF1 reporter and Ba/F3 cytotoxicity panel, late-stage follow-up, HEL and Ba/F3 cells (AID 2165)
row,Structure (SMILES),IC50
1,N#CC(C#N)=Cc1cc(O)c(O)c(I)c1,8990 nM (active)
2,CC(C)[C@@H](CO)Nc1nc(Nc2cccc(Cl)c2)c2ncn(C(C)C)c2n1,950 nM (active)
3,N#CC(C#N)=Cc1ccc(O)c(O)c1,2560 nM (active)
